# In PubChem BioAssay AID493072 (Broad Institute, 2011):
# Potency and affinity values are given separately. The source made the active and inactive calls.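 Rule for the calls: active = signal drops and a fitted half-effect dose is at or below ten times that sample's top valid dose; inconclusive = flat fit with a moderate drop, or a poor fit; inactive = the rest.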
# Test: LuxS/LuxPQ-dependent luminescence inhibition, V. harveyi – dry powder, set 2, dose response (AID 493072)
# Conditions: Vibrio harveyi JMH597 AI-2 quorum sensing luminescence, 9 h; series mostly up to 16 µM
structure (smiles),measurement,value
CCc1ccc(C(=O)Nc2ccc(Br)cn2)cc1,outcome,inactive
